{"source": "PubChem BioAssay AID1347426", "about": "(Functional Genomics Laboratory (NCATS/FGL), 2020)", "note": "Hit rate of the full screen: of about 31,000 sequences, about 1,400 (4.5%) were called active. The sample as a whole holds a higher share of actives than the screen did. Unmarked numbers belong to inactive results.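 Rule for the calls: active = median seed-adjusted z-score above 1 or below -1; inactive = the rest.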", "data": [{"assay": "Novel Modifiers of Survival Motor Neuron (SMN) Protein: Gene Identification via Genome-wide siRNA Screen;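 note: luminescence tracks full-length SMN protein made from the SMN2 reporter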", "conditions": "HEK293T SMN2-luciferase reporter, siRNA knockdown, 72 h; actives lie on both sides", "description": "Spinal muscular atrophy (SMA) is the most common neuromuscular autosomal recessive disorder and one of the leading genetic causes of infant death. SMA results from mutations inducing loss of function or deletion in the survival of motor neuron-1 gene (SMN1), leading to deficiency of the survival motor neuron (SMN) protein. Although a second nearly identical gene, SMN2, is retained in humans, its expression primarily produces an aberrantly spliced isoform that is largely unstable and quickly degraded. We performed a genome-wide RNAi screen using a cell-based reporter assay to identify genes and pathways that modulate SMN protein stability. The screen identified over 200 genes that led to the greatest increase or decrease in luciferase expression.\nUsing HEK293T cells stably expressing a luciferase reporter that combines the promoter and splicing based cassettes in tandem with the major portion of the native SMN2 cDNA with luciferase, we performed a genome-wide RNAi screen to identify modulators of SMN protein levels. Luciferase is expressed when full-length SMN protein is generated with luminescence signal proportional to SMN protein levels. Our luciferase-based reporter assay was used to screen Ambion Silencer Select Human Druggable Genome siRNA library (10418 genes, 3 unique siRNAs per gene) using lipid-based reverse transfection.\nBriefly, 1 pmol of each siRNA was spotted to a well of a 384-well plate (Corning, Corning, NY) and 20 microL of serum-free DMEM containing […] of Lipofectamine RNAiMax (Life Technologies, Carlsbad, CA) was then added to each well. Transfected cells were maintained at 37 degrees C in 5% CO2 for 72 hours, 20 microL of ONE-Glo Reagent (Promega) was added to wells for luciferase quantification. Raw luminescence reads were normalized to Ambion(R) Silencer(R) Negative Control #2 siRNA, then log10 transformed. A robust statistical measure of median absolute deviation (MAD) to standardize siRNA activities from each screen. Common Seed Analysis was used to help prioritize clean hits as opposed to those appearing to arise from seed based off-target effects. Candidate modulators were defined as the genes having a MAD score greater than 1.0 or less than -1.0.", "values": [{"sequence": "CAAUGUUCCUCUACCUCUATT against MAL2", "median seed-adjusted z-score": -0.604}, {"sequence": "CGUGCACAGAUAUUACGCATT against FIGNL1", "median seed-adjusted z-score": -0.408}, {"sequence": "AUACAGAUCUAAUAGAGUUTT against NAT1", "median seed-adjusted z-score": -0.0665}, {"sequence": "GGAUCAUGACCUAUGCUAATT against AKAP3", "median seed-adjusted z-score": 0.0138}, {"sequence": "GGAUCAGCCGAGGAUGAAATT against PPP1R15A", "median seed-adjusted z-score": 0.539}, {"sequence": "GCAACGGUGCUUUCCCAGATT against CASKIN1", "median seed-adjusted z-score": 0.555}, {"sequence": "GCUAUGUCAUCACUACCAATT against KCNAB3", "median seed-adjusted z-score": 0.0697}, {"sequence": "GCAAUUACAUUGUACGCUUTT against ETFDH", "median seed-adjusted z-score": 0.154}, {"sequence": "CUGCUAAACUUGAACCGAATT against TM9SF2", "median seed-adjusted z-score": "1.09 (active)"}, {"sequence": "CGGUGCUGUUCGUCGUCUATT against GJD3", "median seed-adjusted z-score": -0.251}, {"sequence": "GGGUCUUACUGAUUCCACATT against A4GNT", "median seed-adjusted z-score": 0.213}, {"sequence": "CAGACAUGAAGUAUAAGAATT against TCEA2", "median seed-adjusted z-score": 0.552}, {"sequence": "GAAAUGUGGUACUAAAGCATT against RALBP1", "median seed-adjusted z-score": -0.0514}, {"sequence": "GCAUCUGCUGUAUCGAUGATT against MCM4", "median seed-adjusted z-score": 0.0057}, {"sequence": "CCAUCUCUUUGGUAGUACUTT against TBC1D23", "median seed-adjusted z-score": 0.0932}, {"sequence": "UGAUGACACCAACCACGAATT against CNP", "median seed-adjusted z-score": -0.116}, {"sequence": "CGUUCGACCUGAUCGCAAATT against ODZ2", "median seed-adjusted z-score": -0.0233}, {"sequence": "CCCUUGAAGGCAAAGAUCATT against OPRK1", "median seed-adjusted z-score": "-1.08 (active)"}, {"sequence": "CCUCGAUUGUCUUCCGGAATT against UBA7", "median seed-adjusted z-score": "2.41 (active)"}, {"sequence": "CCACGAUGAAGGAACGAGATT against PDE4A", "median seed-adjusted z-score": -0.147}, {"sequence": "CGCCCGCGAUUACUACCAUTT against HSPA12B", "median seed-adjusted z-score": -0.141}, {"sequence": "GAAUUAGAGUUGAGGGUAATT against MYBPC1", "median seed-adjusted z-score": 0.295}, {"sequence": "GGCCUACGUUUGAAAGACATT against ZNF792", "median seed-adjusted z-score": 0}, {"sequence": "CCUUAUCGCUAGAUGUCAATT against GRM3", "median seed-adjusted z-score": -0.401}, {"sequence": "GGACUUGAGAGAUCUCUUUTT against DAB1", "median seed-adjusted z-score": 0.307}, {"sequence": "GGUUAGGGCUUGACCCAAATT against HIBADH", "median seed-adjusted z-score": 0.234}, {"sequence": "GAUACGCUAUGAACUCUCATT against RCE1", "median seed-adjusted z-score": "-1.19 (active)"}, {"sequence": "GCUAAUCAUUGAGUAUGCATT against KLHL10", "median seed-adjusted z-score": 0.0708}, {"sequence": "CGGAGUCUGCGCUUCGUUATT against ACP2", "median seed-adjusted z-score": -0.00569}, {"sequence": "AGCUGACCGAGUUCCUGCATT against GAL3ST1", "median seed-adjusted z-score": 0.263}, {"sequence": "GGAUGAAGGUAGUUACGUUTT against RAVER2", "median seed-adjusted z-score": -0.258}, {"sequence": "GCUACAUCUUUAUAAGGGATT against IL12RB2", "median seed-adjusted z-score": 0.368}, {"sequence": "CCAACUAUCAGUGACCGUATT against CYP17A1", "median seed-adjusted z-score": "-1.39 (active)"}, {"sequence": "GCGUGGAACCGGACAUCAATT against TPSD1", "median seed-adjusted z-score": 0.0848}, {"sequence": "CUAAUGAGUUUGUCUAAUATT against PKDREJ", "median seed-adjusted z-score": 0.376}, {"sequence": "GAAUGCUGUUUAUCUUAAUTT against PNPLA1", "median seed-adjusted z-score": 0.00692}, {"sequence": "AGACGACGGCGAUGAGGAATT against RALY", "median seed-adjusted z-score": 0}, {"sequence": "GGCUCUCUGUCAACUAUGATT against MGC21874", "median seed-adjusted z-score": -0.354}, {"sequence": "GGAUCUGCUUUCGAACCUATT against MBOAT1", "median seed-adjusted z-score": "-1.22 (active)"}, {"sequence": "GCACAAGGAGUGACCUUCUTT against GCHFR", "median seed-adjusted z-score": -0.559}, {"sequence": "CCGUGGACCAGUACUUUUATT against MAN2B1", "median seed-adjusted z-score": -0.246}, {"sequence": "GGGUCACAGAGGUCGAUAUTT against PDILT", "median seed-adjusted z-score": -0.0994}, {"sequence": "GCAUAGAGGAGAUCUGUGATT against PROC", "median seed-adjusted z-score": -0.228}, {"sequence": "CGAUGGGUAUGAGCCUGGATT against ATHL1", "median seed-adjusted z-score": 0}, {"sequence": "GGGUCAUCCGAGAAAAGAATT against ADAMTS17", "median seed-adjusted z-score": 0.257}, {"sequence": "AGGAGCUUGUUGAUCCCUATT against SLC7A8", "median seed-adjusted z-score": -0.134}, {"sequence": "GAGCAGAUCUUUUUAUGCATT against ZNF664", "median seed-adjusted z-score": "1.08 (active)"}, {"sequence": "CAGUCAAUGUUGUUCAGUUTT against GARS", "median seed-adjusted z-score": 0.138}, {"sequence": "GGCAUUGCUUAAUGAUAUATT against SF3B1", "median seed-adjusted z-score": "-3.65 (active)"}, {"sequence": "CAAGAGUCUCUUUAAGGAATT against ACTL8", "median seed-adjusted z-score": 0}, {"sequence": "GCAGCAAGAAGGUAGCACATT against ZNF598", "median seed-adjusted z-score": -0.303}, {"sequence": "CAGACUACCCUGAUAGUUUTT against FLVCR1", "median seed-adjusted z-score": 0.197}, {"sequence": "GUUAGGUAGUAGAAACAAATT against TCFL5", "median seed-adjusted z-score": "1.52 (active)"}, {"sequence": "GGAGUGCUAGAAUCUACUATT against HEPH", "median seed-adjusted z-score": -0.293}, {"sequence": "GCAGCGAGUCAGUAACUUUTT against SUPT4H1", "median seed-adjusted z-score": "-1.01 (active)"}, {"sequence": "GAAGGGUGAUUCUAAUAUUTT against GPR174", "median seed-adjusted z-score": -0.324}, {"sequence": "AGCCCUCUUCUGACACUAATT against SERPINH1", "median seed-adjusted z-score": 0.186}, {"sequence": "GGUGAUGACUGCUUGAUGATT against PSKH1", "median seed-adjusted z-score": "-2.03 (active)"}, {"sequence": "GCAUGUUGGUUCACUAUGATT against TPST1", "median seed-adjusted z-score": -0.00547}, {"sequence": "GCACCGUCAAGGAAGAUAATT against ADAMTSL1", "median seed-adjusted z-score": -0.107}, {"sequence": "UGCUGUUCGUGGAUUUCAATT against CDX4", "median seed-adjusted z-score": 0.181}, {"sequence": "CAAUCUAACUUUUCGGACATT against CLCA2", "median seed-adjusted z-score": 0.669}, {"sequence": "GAACCAUACAUACUACAGATT against WDR31", "median seed-adjusted z-score": 0.796}, {"sequence": "GUACAGGCCCUACAUCAUUTT against LRP5", "median seed-adjusted z-score": "-1 (active)"}, {"sequence": "GCCUUCUCCCUAUUUGAUATT against CALM1", "median seed-adjusted z-score": 0.355}, {"sequence": "CAGCUGUUGUUGAGCGAAUTT against CASP2", "median seed-adjusted z-score": 0.421}, {"sequence": "CGACAUGAUCUCCUACUCATT against ABLIM2", "median seed-adjusted z-score": -0.26}, {"sequence": "GUGCUACAAUUGUACAGUATT against CREM", "median seed-adjusted z-score": "-2.37 (active)"}, {"sequence": "GGACGACCACGGCUACAUUTT against CRYAA", "median seed-adjusted z-score": "-1.03 (active)"}]}]}
